Screens from PubChem.
miR122 inh: raises miR-122 sensor activity in Huh7 cells | Huh7 psiCHECK-miR122 Renilla luciferase sensor, 48 h | activation, % at 12.5 µM | actives 0.14% (n = 340,000) | AID 623901;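 active means mean activation of 30% or more, with every replicate also reaching 30%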;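 further: higher luciferase signal means stronger suppression of miR-122 activity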
Of the large screens only hits and unclear results are named; the others gave an inactive call. This excerpt belongs to a sample that is enriched for hits.

CN(C[C@@H]1[C@@H](c2ccccc2)[C@@H](CO)N1Cc1ccccn1)S(C)(=O)=O	none
CCCN(C)C[C@H]1Oc2cc(Br)ccc2S(=O)(=O)N([C@H](C)CO)C[C@H]1C	none
Cc1ccc(S(=O)(=O)NCCN2CCOCC2)c(C)c1C	none
C[C@H]1CN([C@@H](C)CO)S(=O)(=O)c2ccc(-c3ccncc3)cc2O[C@H]1CN(C)Cc1cncnc1	none
C[C@@H]1CN([C@H](C)CO)S(=O)(=O)c2ccc(Br)cc2O[C@@H]1CN(C)Cc1ccccn1	none
Oc1ccccc1/C=N/Nc1nc2ccccc2o1	miR122 inh 48.1
C[C@H]1CN([C@@H](C)CO)C(=O)c2cccc(NC(=O)C3CCCCC3)c2O[C@@H]1CN(C)Cc1ccc(C(F)(F)F)cc1	none
CC1(C)CC(=O)c2cnc(NC(=O)c3ccco3)nc2C1	miR122 inh 38
C[C@@H]1CN([C@H](C)CO)C(=O)c2cc(N(C)C)ccc2O[C@@H]1CN(C)S(=O)(=O)c1ccc(Cl)cc1	none
CCC(=O)N(C)C[C@H]1Oc2ncc(C#C[C@H](C)O)cc2C(=O)N([C@H](C)CO)C[C@H]1C	none
C[C@@H]1CN([C@@H](C)CO)C(=O)Cc2cc(NC(=O)NC3CCCCC3)ccc2O[C@H]1CN(C)Cc1ccncc1	none
C[C@H](CO)N1C[C@H](C)[C@@H](CN(C)C(=O)C2CC2)Oc2ncc(C#Cc3cccc(F)c3)cc2C1=O	none
Cc1ccccc1NC(=O)Nc1ccc2c(c1)C(=O)N(C)[C@@H]1CC[C@H](CC(=O)NCC3CC3)O[C@@H]1CO2	miR122 inh 46.7
C[C@@H]1CN([C@@H](C)CO)S(=O)(=O)c2ccc(C#CC3CC3)cc2O[C@H]1CN(C)Cc1ccccn1	none
CO[C@H]1CN(C)C(=O)c2ccc(NC(=O)Nc3ccc(Cl)cc3)cc2OC[C@@H](C)N(C)C[C@H]1C	none
C[C@@H]1CN([C@H](C)CO)C(=O)c2cc(C#Cc3ccc(F)cc3)cnc2O[C@H]1CN(C)CC1CCOCC1	none
CN1c2ccc(-c3ccccc3F)cc2[C@H]2[C@H](CCN2S(=O)(=O)c2ccccc2F)[C@H]1CO	none
COc1ccc(NC(=O)Nc2ccc3c(c2)OC[C@H](C)NC[C@@H](C)[C@@H](OC)CN(C)C3=O)cc1	none
COc1cccc(S(=O)(=O)N(C)C[C@@H]2Oc3ncc(-c4ccc(F)cc4)cc3C(=O)N([C@H](C)CO)C[C@@H]2C)c1	none
C[C@H]1CN([C@@H](C)CO)C(=O)c2cc(C#CC3(O)CCCC3)cnc2O[C@H]1CN(C)S(=O)(=O)c1ccccc1	none
C[C@H](CO)N1C[C@H](C)[C@H](CN(C)CC2CCCCC2)Oc2ccc(NC(=O)Nc3ccc(C(F)(F)F)cc3)cc2C1=O	miR122 inh 44.1
CC(C)C#Cc1ccc2c(c1)O[C@H](CN(C)C(=O)c1ccncc1)[C@H](C)CN([C@@H](C)CO)S2(=O)=O	miR122 inh 40
CCC(=O)N(C)C[C@H]1Oc2ncc(C#Cc3ccccc3OC)cc2C(=O)N([C@H](C)CO)C[C@H]1C	none
C[C@@H]1CN([C@H](C)CO)C(=O)c2cc(-c3ccccc3F)cnc2O[C@H]1CN(C)C(=O)C1CCCCC1	none
Cc1ccc(-n2c(Cc3ccccc3)n[nH]c2=S)cc1	miR122 inh 41
Cc1ccc(S(=O)(=O)NCC[C@@H]2CC[C@@H](NC(=O)c3cnccn3)[C@H](CO)O2)cc1	none
COCC(=O)N(C)C[C@H]1Oc2cc(-c3ccc(C#N)cc3)ccc2S(=O)(=O)N([C@H](C)CO)C[C@H]1C	miR122 inh 59
C[C@@H]1CN([C@H](C)CO)C(=O)c2cc(-c3ccncc3)cnc2O[C@H]1CN(C)C(=O)Cc1cccnc1	none
Cc1ccccc1NC1=C/C(=N\S(=O)(=O)c2cccs2)c2ccccc2C1=O	miR122 inh 60
C[C@H](CO)N1C[C@H](C)[C@H](CN(C)Cc2cncnc2)Oc2cc(-c3cncnc3)ccc2S1(=O)=O	none
C[C@@H]1CN([C@@H](C)CO)S(=O)(=O)c2ccc(-c3cncnc3)cc2O[C@@H]1CN(C)C(=O)Cc1ccncc1	none
COc1cccc(-c2ccc3c(c2)O[C@H](CN(C)C(C)=O)[C@@H](C)CN([C@H](C)CO)S3(=O)=O)c1	none
CCCNC(=O)C[C@@H]1CC[C@H]2[C@H](COc3ccc(NC(=O)c4ccc5c(c4)OCO5)cc3C(=O)N2C)O1	none
CC(C)N1C(=O)CC(Nc2ccc(N3CCOCC3)cc2)C1=O (configuration not stated)	none
CCS(=O)(=O)Nc1ccc2c(c1)C(=O)N(C)C[C@H](OC)[C@H](C)CN[C@@H](C)CO2	none
C[C@@H]1CN([C@@H](C)CO)C(=O)c2cc(-c3ccc(F)cc3)cnc2O[C@@H]1CN(C)Cc1cccnc1	none
Cc1ccccc1OCC(=O)NNC(=O)Nc1ccc(Cl)cc1	none
O=S(=O)(c1ccccc1)N1C[C@H]2[C@@H](c3ccccc31)[C@@H](CO)N2Cc1ccc2c(c1)OCO2	none
COc1ccccc1S(=O)(=O)N(C)C[C@H]1Oc2cc(/C=C/c3ccccc3)ccc2S(=O)(=O)N([C@H](C)CO)C[C@H]1C	none
CCOC(=O)c1ccc(NC(=O)c2ccc(CN3CCOCC3)cc2)cc1	miR122 inh 37.6
CCCNC(=O)C[C@H]1CC[C@H]2[C@H](COc3ccc(NC(=O)Cc4cccs4)cc3C(=O)N2C)O1	none
COc1cccc(NC(=O)N(C)C[C@H]2Oc3cc(-c4cccc(C(=O)N(C)C)c4)ccc3S(=O)(=O)N([C@@H](C)CO)C[C@H]2C)c1	none
C[C@H](O)C#Cc1cnc2c(c1)C(=O)N([C@H](C)CO)C[C@H](C)[C@H](CN(C)Cc1cncnc1)O2	none
CCCC(=O)Nc1ccc2c(c1)C(=O)N(C)C[C@@H](OC)[C@H](C)CN[C@@H](C)CO2	none
COc1ccc(NS(=O)(=O)c2cc(NC(=O)c3ccc(Cl)cc3)ccc2N2CCOCC2)cc1	none
CCCC#Cc1ccc2c(c1)O[C@H](CN(C)C(=O)c1cccnc1)[C@H](C)CN([C@@H](C)CO)S2(=O)=O	none
Cc1noc(C)c1S(=O)(=O)N(C)C[C@@H]1Oc2c(NC(=O)c3cnccn3)cccc2C(=O)N([C@@H](C)CO)C[C@@H]1C	none
CN1C(=O)c2cc(NC(=O)c3cccc(F)c3)ccc2OC[C@H]2O[C@H](CC(=O)NC3CCC3)CC[C@H]21	miR122 inh 70
Cc1ccccc1-c1ccc2c(c1)O[C@H](CN(C)C(=O)Nc1ccccc1)[C@@H](C)CN([C@@H](C)CO)S2(=O)=O	none
O=C(Cc1ccccc1)N1C[C@@H]2[C@H](c3ccccc31)[C@H](CO)N2C(=O)Nc1ccc(F)cc1	none
C[C@@H]1CN([C@@H](C)CO)C(=O)c2cc(-c3ccc(F)cc3)cnc2O[C@H]1CN(C)C(=O)c1ccccn1	none
Cc1ccc(S(=O)(=O)Nc2ccc3ccccc3c2)cc1	none
C[C@@H]1CN([C@@H](C)CO)C(=O)c2cc(C#Cc3ccccn3)cnc2O[C@@H]1CN(C)C(=O)CCN1CCCCC1	none
CC(C)NC(=O)Nc1ccc2c(c1)CC(=O)N([C@H](C)CO)C[C@@H](C)[C@@H](CN(C)Cc1ccc(Oc3ccccc3)cc1)O2	none
C[C@H]1CN([C@@H](C)CO)C(=O)c2cc(/C=C/c3ccccc3)cnc2O[C@@H]1CN(C)Cc1ccccc1F	none
CCCN(C)C[C@H]1Oc2cc(-c3ccc(OC)cc3)ccc2S(=O)(=O)N([C@H](C)CO)C[C@H]1C	none
CCOc1ccc(S(=O)(=O)N2CCC(C(N)=O)CC2)c2ccccc12	none
COCC(=O)N(C)C[C@@H]1Oc2cc(-c3ccccc3)ccc2S(=O)(=O)N([C@@H](C)CO)C[C@@H]1C	none
C[C@@H]1CN([C@H](C)CO)C(=O)c2cc(C#Cc3ccccc3)cnc2O[C@@H]1CN(C)Cc1ccccn1	none
